Here are results for six molecules from PubChem BioAssay.

Active and inactive are the calls of the source.

In test [1] the test system is Human papillomavirus type 1a protein E7 (residues 44-93). In words: small molecules binding HPV E7 44-93 – biochemical, small-molecule microarray, residues 44-93, 635 nm fluorescence, primary screen (AID 1108).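 Note: E7 fragment applied at 1 µg/mL in TBST for 1 h at 4 C; score combines spot fluorescence with its signal to noise ratio.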 The conditions noted are these: fluorescence 635 nm, higher = more signal.
Test [2] is described as follows: hepatitis C replication reporter changes, two-sided – Huh7 cells, luciferase reporter, HCV replication inhibitor project, primary screen (AID 1109).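 Note: huh7 hepatoma cells harbouring a luciferase neomycin HCV replicon reporter; luciferase luminescence as measure of HCV replicon replication; test concentration not given here.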 The conditions noted are these: Huh7 HCV replicon luciferase reporter, 48 h; higher = more signal. A general note: In a reporter assay the amount or activity of a reporter protein is the signal.
Test [3] addresses Left-right determination factor 2 (Homo sapiens) (UniProt O00292). In words: small molecules binding LEFTY2 protein – biochemical, small-molecule microarray, 635 nm fluorescence scan, primary screen (AID 1110). The settings on record: higher = more signal.
For test [4], the target named is Calmodulin-1 (Homo sapiens) (UniProt P0DP23). In words: small molecules binding calmodulin-1 with EGTA – biochemical, small-molecule microarray, Cy5-labelled CALM1, profiling panel (AID 1111).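 Note: labelled calmodulin applied in Tris saline Tween buffer holding calcium plus EGTA and DTT.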 The conditions noted are these: Cy5-CALM1 binding fluorescence, higher = more signal.
Test [5] shares this target. In words: small molecules binding Ca-loaded calmodulin-1 – biochemical, small-molecule microarray, Cy5-labelled CALM1, plus calcium, artefact control for SMM control-protein annotation, profiling panel (AID 1112).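 Note: score merges spot fluorescence with signal to noise from triplicate slides.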 The conditions noted are these: Cy5-CALM1 binding fluorescence, higher = more signal.
Test [6] is described as follows: probe aWnt5a binding to arrayed compounds – biochemical, biotinylated probe, 635/667 nm fluorescence, primary screen (AID 1113).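 Note: score merges 667 nm fluorescence intensity with signal-to-noise per printed feature.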 The conditions noted are these: small-molecule microarray, higher = more signal.
Test [7] can be described thus: probe aShh binding to arrayed compounds – biochemical, biotinylated probe, 635/667 nm fluorescence, primary screen (AID 1114).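 Note: probe is biotin-labelled aShh protein from a stem cell growth factor screen; measures binding of labelled protein to compounds printed on the slide; score merges feature fluorescence at 667 nm with signal-to-noise.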 The settings on record: small-molecule microarray, higher = more signal.
Test [8] can be described thus: probe aNog binding to arrayed compounds – biochemical, biotinylated probe, 635/667 nm fluorescence, primary screen (AID 1115).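 Note: probe is biotinylated aNog protein used at 0.15 µg/mL for 1 h at 4 C; z-score combines 667 nm fluorescence of each spot with its signal to noise.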 The conditions noted are these: small-molecule microarray, higher = more signal.
In test [9] the target is Torsin-1A-interacting protein 1 (Homo sapiens) (UniProt Q5JTV8). In words: compound microarray binding of lysate hLAP1 – cell lysate, small-molecule microarray, COS7 lysate, 635/667 nm fluorescence, primary screen (AID 1116). The conditions noted are these: 635 nm fluorescence, higher = more signal.
Torsin-1A-interacting protein 1 (Homo sapiens), sequence (Q5JTV8 whole entry, looked up): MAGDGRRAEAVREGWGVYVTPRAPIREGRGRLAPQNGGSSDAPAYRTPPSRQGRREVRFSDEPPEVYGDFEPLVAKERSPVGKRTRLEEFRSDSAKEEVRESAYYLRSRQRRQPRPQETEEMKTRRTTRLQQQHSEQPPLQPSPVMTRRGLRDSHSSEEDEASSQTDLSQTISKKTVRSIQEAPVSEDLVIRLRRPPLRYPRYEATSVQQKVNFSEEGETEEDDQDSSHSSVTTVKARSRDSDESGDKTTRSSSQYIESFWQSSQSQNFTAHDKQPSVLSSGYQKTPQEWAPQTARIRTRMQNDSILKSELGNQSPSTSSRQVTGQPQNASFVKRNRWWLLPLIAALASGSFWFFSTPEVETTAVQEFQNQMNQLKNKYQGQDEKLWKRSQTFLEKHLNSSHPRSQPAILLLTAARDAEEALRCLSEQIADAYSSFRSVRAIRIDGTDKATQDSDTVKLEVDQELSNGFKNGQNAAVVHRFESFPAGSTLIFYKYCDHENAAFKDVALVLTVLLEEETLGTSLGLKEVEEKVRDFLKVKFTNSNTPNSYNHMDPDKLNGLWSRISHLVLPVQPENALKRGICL
Test [10] concerns the target Alpha-bungarotoxin (Bungarus multicinctus) (UniProt P60615). The experiment in a line: compounds binding labelled alpha-BTX control protein – biochemical, small-molecule microarray, Alexa647 label, 635/667 nm fluorescence, artefact control for SMM control protein annotation, profiling panel (AID 1117). The settings on record: alpha-BTX-A647 binding fluorescence, higher = more signal.

Another test deals with Albumin (Bos taurus) (UniProt P02769). The experiment in a line: compounds binding labelled BSA control protein – biochemical, small-molecule microarray, Alexa647 label, 635/667 nm fluorescence, artefact control for SMM control protein annotation, profiling panel (AID 1118).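 Note: score merges 667 nm emission intensity and signal-to-noise per printed compound spot.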 The settings on record: BSA-A647 binding, fluorescence 635 nm, higher = more signal.
Albumin (Bos taurus), sequence (P02769 whole entry, looked up): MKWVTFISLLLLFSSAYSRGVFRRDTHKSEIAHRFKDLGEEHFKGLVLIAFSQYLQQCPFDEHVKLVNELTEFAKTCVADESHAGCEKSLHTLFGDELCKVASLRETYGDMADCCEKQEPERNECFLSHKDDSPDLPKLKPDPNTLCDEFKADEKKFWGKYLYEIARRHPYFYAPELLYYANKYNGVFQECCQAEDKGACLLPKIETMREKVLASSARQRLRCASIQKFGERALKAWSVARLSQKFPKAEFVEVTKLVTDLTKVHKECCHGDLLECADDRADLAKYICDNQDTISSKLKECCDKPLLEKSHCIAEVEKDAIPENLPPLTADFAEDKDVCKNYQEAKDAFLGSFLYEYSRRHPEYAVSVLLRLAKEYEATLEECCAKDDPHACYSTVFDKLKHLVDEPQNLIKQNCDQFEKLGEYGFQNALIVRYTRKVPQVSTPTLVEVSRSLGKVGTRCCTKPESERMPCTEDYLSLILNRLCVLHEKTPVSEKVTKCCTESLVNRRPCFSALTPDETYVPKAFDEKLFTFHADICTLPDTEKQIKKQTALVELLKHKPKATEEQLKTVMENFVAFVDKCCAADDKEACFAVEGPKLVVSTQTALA
Test [11] in a line: probe aXIP binding to arrayed compounds – biochemical, NeuroSMM set, 635/667 nm fluorescence, primary screen (AID 1119).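 Note: probe is the protein aXip251-270 applied at 1 µg/mL to compound-printed slides; binding of probe to printed compounds measured as 667 nm fluorescence plus signal to noise.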 The settings on record: small-molecule microarray, higher = more signal, called active from +8 up or from −8 down.
The nature of test [12]: probe aNOTCH3 binding on compound microarray – biochemical, small-molecule microarray, 635/667 nm fluorescence, primary screen (AID 1120).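 Note: probe is a biotin-tagged antibody raised against NOTCH3 rather than NOTCH3 protein; score merges spot fluorescence near 667 nm with spot signal to noise.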 The conditions noted are these: higher = more signal.
A short description of test [13]: probe aNOTCH2 binding on compound microarray – biochemical, small-molecule microarray, 635/667 nm fluorescence, primary screen (AID 1121).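 Note: score merges feature fluorescence read at 667 nm with its signal to noise.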 The settings on record: higher = more signal.
Test [14] deals with Carbonic anhydrase 2 (Homo sapiens) (UniProt P00918). The experiment in a line: compounds binding carbonic anhydrase 2 – biochemical, small-molecule microarray, Alexa647-labelled CAII, profiling panel (AID 1122). The settings on record: CAII-A647 binding fluorescence, higher = more signal.
Test [15] can be described thus: COS7 lysate on small-molecule microarray, probe aHis, 635 nm (AID 1123).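 Note: z-score combines 667nm fluorescence intensity with signal-to-noise per printed compound spot.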 The conditions noted are these: COS7 cell lysate, fluorescence, higher = more signal.
Test [16] in a line: probe aLAP1 signal on lysate-treated microarray – cell lysate, small-molecule microarray, COS7 lysate, primary screen (AID 1124).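 Note: lysate comes from COS7 cells expressing LAP1 and is applied at 0.3 µg/mL; score merges spot fluorescence near 667 nm with signal-to-noise over triplicate slides.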 The settings on record: probe aLAP1, fluorescence, higher = more signal.
For the next test, the system named is Sam68 (KHDRBS1). The experiment in a line: compounds binding KHDRBS1 protein – biochemical, small-molecule microarray, 635 nm fluorescence, primary screen (AID 1125).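 Note: score merges 667 nm channel intensity with signal to noise over triplicate slides.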 The settings on record: higher = more signal.
The test system of test [17] is Chordin-like protein 2 (CHRDL2). The experiment in a line: compounds binding chordin-like 2 – biochemical, small-molecule microarray, 635 nm fluorescence, primary screen (AID 1126).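 Note: printed compound slides probed with Chrdl2 protein at 4 µg/mL for 1 h at 4 C; score merges 667 nm emission intensity with signal to noise over three replicate slides.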 The settings on record: fluorescence 635 nm, higher = more signal.
Test [18] deals with Concanavalin-A (Canavalia ensiformis) (UniProt P02866). In words: compounds binding concanavalin A lectin – biochemical, small-molecule microarray, Alexa647 label, 635 nm, artefact control for SMM control protein annotation, primary screen (AID 1127).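 Note: z combines 667 nm emission intensity with signal-to-noise across three replicate slides.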 The settings on record: ConA-A647 binding fluorescence, higher = more signal.
Concanavalin-A (Canavalia ensiformis), sequence (P02866 whole entry, looked up): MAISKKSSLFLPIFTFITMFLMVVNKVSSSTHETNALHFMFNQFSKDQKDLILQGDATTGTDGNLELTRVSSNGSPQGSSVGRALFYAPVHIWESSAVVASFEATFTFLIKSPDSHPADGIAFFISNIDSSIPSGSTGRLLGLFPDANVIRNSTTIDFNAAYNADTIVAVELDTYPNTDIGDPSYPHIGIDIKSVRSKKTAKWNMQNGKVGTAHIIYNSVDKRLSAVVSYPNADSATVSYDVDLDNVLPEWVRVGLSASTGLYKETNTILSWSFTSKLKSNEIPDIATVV

Left-right determination factor 2 (Homo sapiens), sequence (O00292 whole entry, looked up): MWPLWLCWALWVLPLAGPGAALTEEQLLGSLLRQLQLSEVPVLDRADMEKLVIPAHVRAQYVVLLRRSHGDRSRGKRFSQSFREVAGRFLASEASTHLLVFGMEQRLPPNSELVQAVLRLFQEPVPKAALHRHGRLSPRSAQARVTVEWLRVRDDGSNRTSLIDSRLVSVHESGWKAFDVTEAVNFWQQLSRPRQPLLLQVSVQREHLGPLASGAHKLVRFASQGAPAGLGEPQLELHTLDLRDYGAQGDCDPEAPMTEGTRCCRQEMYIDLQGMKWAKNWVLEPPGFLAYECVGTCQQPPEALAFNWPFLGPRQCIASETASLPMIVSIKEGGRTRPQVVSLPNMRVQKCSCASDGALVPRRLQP
Alpha-bungarotoxin (Bungarus multicinctus), sequence (P60615 whole entry, looked up): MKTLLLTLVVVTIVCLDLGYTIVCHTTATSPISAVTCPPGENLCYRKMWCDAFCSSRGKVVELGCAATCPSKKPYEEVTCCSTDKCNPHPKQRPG

Regarding `CN(C)CCCCNC(=O)[C@H]1C[C@H]2C(=O)NCC(=O)N2[C@H]1c1cccc(OCCO)c1`, the composite z-score in test [1] was -0.433; in test [3] it was -0.443; in [4] it was 0.0097; in test [5], 0.706; in [6] it was -0.0685; in [7], -0.285. The composite z-score in [8] is -0.437; in [9] it was 0.668; in [10], -0.115; with Albumin (Bos taurus) it was -0.539; in test [12] it was -0.179; in [13], -0.146. Besides, the composite z-score in [14] is 0.655; in test [15], 0.0949; in test [16], -0.235; in the test on Sam68 (KHDRBS1), -0.705; in test [17], 0.281; in [18] it was -0.408. Also, in test [2], the z-score amounted to 0.195. Also, the composite Z-score in [11] was 0.0388 (inactive).
Take `CC(C)CNC(=O)[C@@H]1c2ccccc2C(=O)N(C2Cc3ccccc3C2)[C@H]1c1ccc(CO)cc1`: the composite z-score in test [1] is 1.11; in test [3], -0.325; in test [4], -0.588; in test [5] it was -0.616; in test [6] it was -0.101; in test [7], -0.185. The composite z-score in [8] was 0.325; in test [9], 0.691; in test [10], -0.205; in the test with Albumin (Bos taurus), -0.191; in [12], -0.219; in test [13], -0.0984. Moreover, the composite z-score was 0.687 in [14]; 0.284 in test [15]; 1.45 in test [16]; 0.547 with Sam68 (KHDRBS1); -0.0902 in test [17]; 0.378 in test [18]. Further, the z-score in test [2] was -0.235. Moreover, the composite Z-score in test [11] was -0.577 (inactive).
Consider `CC(=O)NCCCC[C@@H]1NC(=O)[C@H]2C[C@@H](C(=O)NCCCCCC[N+](C)(C)C)[C@@H](c3ccc(O)cc3)N2C1=O`, for which the composite z-score in test [1] was 1.4; in [3], 0.62; in [4], -0.183; in test [5], -0.906; in test [6], -0.107; in test [7], -0.153. In addition, the composite z-score was 0.762 in test [8]; 0.611 in [9]; 0.472 in [10]; 0.596 with Albumin (Bos taurus); -0.0057 in test [12]; -0.0556 in test [13]. Besides, the composite z-score in test [14] was found to be 0.676; in test [15], 2.2; in [16] it was 0.527; in the test with Sam68 (KHDRBS1), 1.17; in [17], 1.4; in [18], 0.682. This molecule registered a z-score in test [2] of 1.38. For the same molecule, the composite Z-score in test [11] is 0.285 (inactive).
`CC(C)C[C@@H]1NC(=O)C([C@@H](C)OCc2ccccc2)NC(=O)[C@@]23C(=O)N[C@@H](Cc4ccccc4)C2[C@H](C)[C@@]2(C)O[C@H]2C3/C=C/CC/C=C/CNC1=O` (stereo not given in full): the composite z-score was 1.12 in [1]; 0.458 in test [3]; -0.407 in [4]; -0.543 in test [5]; -0.15 in test [6]; -0.0064 in test [7]. In addition, the composite z-score in [8] was -0.24; in [9], 0.0641; in test [10], -0.0687; in the test with Albumin (Bos taurus), 0.438; in test [12] it was -0.0647; in test [13], -0.128. The composite z-score in test [14] was 0.469; in [15], 0.73; in test [16] it was 0.184; in the test with Sam68 (KHDRBS1), 1.34; in [17], 0.554; in test [18] it was 0.329. The z-score in test [2] was -2.63. For the same molecule, in test [11], the composite Z-score is -0.0807 (inactive).
For the molecule `N#Cc1ccc(C(O)C2C=CC3C(=O)N(c4ccccc4)C(=O)C3N2Nc2ccc([N+](=O)[O-])cc2)cc1` (stereo not given), the composite z-score in [1] was 0.632; in test [3], 0.0058; in test [4], 2.16; in test [5], 1.14; in [6], 0.222; in test [7] it was 0.0434. Further, the composite z-score in test [8] was found to be 0.595; in [9] it was 1.69; in test [10], 1.96; with Albumin (Bos taurus), 0.895; in test [12] it was 0.0749; in [13], 0.0912. Also, the composite z-score in test [14] is 0.748; in [15], 2.45; in [16], 1.05; in the test on Sam68 (KHDRBS1) it was 1.28; in test [17], -0.558; in test [18] it was 1.23. Further, the z-score in test [2] is -1.2. Further, the composite Z-score in test [11] is 0.453 (inactive).
Consider `CCOC(=O)C[C@H]1[C@H](OC(=O)c2ccc(-c3ccccc3)cc2)[C@@H](NC(=O)c2ccc3ccccc3c2)c2cc(OCCCO)ccc2N1C(=O)c1ccccc1`, for which the composite z-score in test [1] worked out at 0.965; in test [3], 0.564; in [4] it was 0.128; in [5], 0.116; in [6], 0.163; in test [7], 0.0637. Besides, the composite z-score in test [8] was 0.0395; in test [9], 0.341; in test [10], 0.509; with Albumin (Bos taurus) it was 0.571; in [12] it was 0.0351; in test [13] it was -0.132. Besides, the composite z-score in test [14] is 0.119; in test [15], 0.916; in test [16], 0.14; in the test with Sam68 (KHDRBS1) it was 1.16; in test [17] it was -0.126; in [18] it was 0.353. Also, in [2], the z-score is -1.09. Besides, in [11], the composite Z-score was 1.03 (inactive).
